Test results taken from the supplement of paper PMC9262897, “Low-cost anti-mycobacterial drug discovery using engineered E. coli” (Nature Communications, 2022).
Counter-ions that a name gives are not always drawn. ± gives the standard deviation of the averaged measurements.

Assays:
Experiment in all cases: growth (OD600 after 10 h); higher = more growth (less inhibition)
[1] = test system: E. coli TESEC Alr+ wild-type control; settings: compound 0.1 mM; raw OD600 reference: median of DMSO wells 0.241, cell-free background 0.041
Description: (§1)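 TESEC Mtb Alr E. coli, or the Alr+ wild-type control, in 384-well plates with Prestwick library compounds at 0.1 mM and 1% DMSO, across arabinose induction levels of 1E3 to 1E7 nM. Growth is read as OD600 after 10 h at 37 °C in triplicate biological replicates.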

E. coli TESEC Mtb Alr [2] = settings: compound 0.1 mM
Description: as §1

E. coli TESEC Mtb Asd = settings: compound 0.1 mM
Description: (§2)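 TESEC E. coli strains in which the native enzyme is deleted and replaced by arabinose-inducible Mtb Asd, DapB, CysH or TrpD, each grown in its selective medium. Strains were screened against the Prestwick library at 0.1 mM and 1% DMSO in 384-well format at low and high arabinose induction. Growth is read as OD600 after 10 h in triplicate.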

E. coli TESEC Mtb Alr [3] = settings: compound 0.1 mM; remark: listed apart in the source
Description: (§3)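 TESEC Mtb Alr E. coli (ΔaraC ΔtolC ΔentC Δalr ΔdadX, arabinose-inducible Mtb Alr) or the Alr+ wild-type control strain, grown in defined M9-fructose medium without D-alanine in 96-well plates with Prestwick library compounds at 0.1 mM and 1% DMSO. Low Alr induction is 0.1 µM arabinose and high induction is 10 mM arabinose.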

E. coli TESEC Mtb DapB = settings: compound 0.1 mM
Description: as §2

[4] = test system: E. coli TESEC Alr+ wild-type control; settings: compound 0.1 mM; raw OD600 reference: median of DMSO wells 0.49, cell-free background 0.052
Description: as §3

[5] = arabinose 1000 nM, raw OD600 reference: median of DMSO wells 0.294, cell-free background 0.041
[6] = arabinose 10000 nM, raw OD600 reference: median of DMSO wells 0.264, cell-free background 0.041
[7] = arabinose 100000 nM, raw OD600 reference: median of DMSO wells 0.201, cell-free background 0.041
[8] = arabinose 1000000 nM, raw OD600 reference: median of DMSO wells 0.193, cell-free background 0.041
[9] = arabinose 10000000 nM, raw OD600 reference: median of DMSO wells 0.146, cell-free background 0.041
[10] = arabinose induction (level): High, raw OD600 reference: median of DMSO wells 0.331, cell-free background 0.041
[11] = arabinose induction (level): Low, raw OD600 reference: median of DMSO wells 0.417, cell-free background 0.041
[12] = arabinose 100 nM, raw OD600 reference: median of DMSO wells 0.413, cell-free background 0.052
[13] = arabinose 10000000 nM, raw OD600 reference: median of DMSO wells […], cell-free background 0.052
[14] = arabinose induction (level): High, raw OD600 reference: median of DMSO wells […], cell-free background 0.041
[15] = arabinose induction (level): Low, raw OD600 reference: median of DMSO wells 0.227, cell-free background 0.041

| SMILES | growth [1] | growth (E. coli TESEC Mtb Alr [2]; [5]) | growth (E. coli TESEC Mtb Alr [2]; [6]) | growth (E. coli TESEC Mtb Alr [2]; [7]) | growth (E. coli TESEC Mtb Alr [2]; [8]) | growth (E. coli TESEC Mtb Alr [2]; [9]) | growth (E. coli TESEC Mtb Asd; [10]) | growth (E. coli TESEC Mtb Asd; [11]) | growth (E. coli TESEC Mtb Alr [3]; [12]) | growth (E. coli TESEC Mtb Alr [3]; [13]) | growth (E. coli TESEC Mtb DapB; [14]) | growth (E. coli TESEC Mtb DapB; [15]) | growth [4] |
| --- | --- | --- | --- | --- | --- | --- | --- | --- | --- | --- | --- | --- | --- |
| CO[C@H]1/C=C/O[C@@]2(C)Oc3c(C)c(O)c4c(O)c(c(/C=N/N5CCN(C)CC5)c(O)c4c3C2=O)NC(=O)/C(C)=C\C=C\[C@H](C)[C@H](O)[C@@H](C)[C@@H](O)[C@@H](C)[C@H](OC(C)=O)[C@@H]1C [Rifampicin] | 0.0429 ± 0.0015 | 0.0442 ± 0.003 | 0.04117 ± 0.00021 | 0.0444 ± 0.0018 | 0.04127 ± 0.00012 | 0.043 ± 0.0014 | 0.0643 ± 0.011 | 0.0572 ± 0.0093 | 0.0557 ± 0.00079 | 0.0524 ± 0.00092 | – | – | – |
| O=C(O)c1cc(-c2ccc(F)cc2F)ccc1O [Diflunisal] | 0.128 ± 0.0035 | – | – | – | – | – | 0.218 ± 0.059 | 0.139 ± 0.0027 | 0.248 ± 0.052 | 0.136 ± 0.006 | 0.172 ± 0.0032 | 0.17 ± 0.0045 | 0.279 ± 0.0091 |
| CCN(CC)CCOC(=O)C(c1ccccc1)c1ccccc1 [Adiphenine hydrochloride] | 0.222 ± 0.0088 | – | – | – | – | – | 0.197 ± 0.033 | 0.382 ± 0.069 | 0.414 ± 0.0051 | 0.313 ± 0.051 | 0.165 ± 0.0095 | 0.223 ± 0.046 | 0.494 ± 0.04 |
| CC(C)(C)NC(=O)[C@@H]1C[C@@H]2CCCC[C@@H]2CN1C[C@@H](O)[C@H](Cc1ccccc1)NC(=O)[C@H](CC(N)=O)NC(=O)c1ccc2ccccc2n1 [Saquinavir mesylate] | 0.072 ± 0.012 | 0.0535 ± 0.0019 | 0.0491 ± 0.0035 | 0.0468 ± 0.0011 | 0.051 ± 0.0027 | 0.0524 ± 0.0032 | 0.0544 ± 0.0037 | 0.0524 ± 0.001 | 0.273 ± 0.11 | 0.0539 ± 0.0034 | – | – | – |
| CN1CCc2c(c3ccccc3n2Cc2ccccc2)C1 [Mebhydroline 1,5-naphtalenedisulfonate] | 0.175 ± 0.0028 | – | – | – | – | – | 0.179 ± 0.014 | 0.278 ± 0.055 | 0.404 ± 0.0065 | 0.261 ± 0.034 | 0.187 ± 0.017 | 0.207 ± 0.0028 | 0.4471 ± 0.0035 |
| CCCCOc1cc(C(=O)NCCN(CC)CC)c2ccccc2n1 [Dibucaine] | 0.216 ± 0.016 | – | – | – | – | – | 0.239 ± 0.058 | 0.3947 ± 0.0033 | 0.415 ± 0.0019 | 0.321 ± 0.025 | 0.184 ± 0.016 | 0.25 ± 0.025 | 0.452 ± 0.017 |
| NS(=O)(=O)c1cc2c(cc1Cl)N=C(CSCc1ccccc1)NS2(=O)=O [Benzthiazide] | 0.241 ± 0.008 | – | – | – | – | – | 0.286 ± 0.026 | 0.487 ± 0.025 | 0.405 ± 0.0095 | 0.3136 ± 0.0011 | 0.194 ± 0.016 | 0.21 ± 0.012 | 0.606 ± 0.051 |
| CN1CCN(C2=Nc3ccccc3Oc3ccc(Cl)cc32)CC1 [Loxapine succinate] | 0.166 ± 0.0027 | – | – | – | – | – | 0.201 ± 0.029 | 0.214 ± 0.021 | 0.381 ± 0.017 | 0.224 ± 0.014 | 0.19 ± 0.0079 | 0.248 ± 0.079 | 0.399 ± 0.0093 |
| CC1(C)O[C@@H]2C[C@H]3[C@@H]4CCC5=CC(=O)CC[C@]5(C)[C@@]4(F)[C@@H](O)C[C@]3(C)[C@]2(C(=O)CCl)O1 [Halcinonide] | 0.215 ± 0.022 | – | – | – | – | – | 0.258 ± 0.052 | 0.36 ± 0.049 | 0.413 ± 0.021 | 0.256 ± 0.019 | 0.188 ± 0.003 | 0.22 ± 0.0073 | 0.442 ± 0.032 |
| CC(C(=O)O)c1ccc(-c2ccccc2)c(F)c1 (stereo unspecified) [Flurbiprofen] | 0.188 ± 0.0069 | 0.239 ± 0.014 | 0.23 ± 0.0069 | 0.168 ± 0.0089 | 0.161 ± 0.0092 | 0.1346 ± 0.00075 | 0.366 ± 0.076 | 0.238 ± 0.056 | 0.387 ± 0.021 | 0.286 ± 0.014 | – | – | – |
| O=C1Nc2ccc(Cl)cc2[C@@](C#CC2CC2)(C(F)(F)F)O1 [Efavirenz] | 0.0395 ± 0.00017 | 0.0401 ± 0.00093 | 0.0421 ± 0.0013 | 0.0412 ± 0.0003 | 0.03963 ± 0.00025 | 0.0413 ± 0.0013 | 0.0541 ± 0.0055 | 0.0488 ± 0.0019 | 0.259 ± 0.075 | 0.049 ± 0.00044 | – | – | – |
| CN1CCN(C(c2ccccc2)c2ccccc2)CC1 [Cyclizine hydrochloride] | 0.216 ± 0.0082 | – | – | – | – | – | 0.173 ± 0.0089 | 0.31 ± 0.039 | 0.41 ± 0.011 | 0.325 ± 0.0044 | 0.168 ± 0.0017 | 0.196 ± 0.0017 | 0.602 ± 0.088 |
| O=C1c2ccccc2C(=O)C1c1ccccc1 [Phenindione] | 0.243 ± 0.0053 | – | – | – | – | – | 0.226 ± 0.037 | 0.321 ± 0.023 | 0.408 ± 0.0092 | 0.302 ± 0.025 | 0.194 ± 0.0095 | 0.227 ± 0.017 | 0.488 ± 0.05 |
| CCOC(=O)NNc1nncc2ccccc12 [Todralazine hydrochloride] | 0.252 ± 0.0065 | – | – | – | – | – | 0.361 ± 0.1 | 0.346 ± 0.078 | 0.406 ± 0.0052 | 0.271 ± 0.17 | 0.206 ± 0.011 | 0.275 ± 0.03 | 0.452 ± 0.021 |
| OC(c1cc(C(F)(F)F)nc2c(C(F)(F)F)cccc12)C1CCCCN1 (stereo unspecified) [Mefloquine hydrochloride] | 0.0408 ± 0.00093 | – | – | – | – | – | 0.0511 ± 0.0036 | 0.055 ± 0.0046 | 0.199 ± 0.23 | 0.0512 ± 0.00055 | 0.0464 ± 0.00035 | 0.0483 ± 0.0032 | 0.04863 ± 0.00045 |
| Cc1cc(C(=O)NNCc2ccccc2)no1 [Isocarboxazid] | 0.253 ± 0.0036 | – | – | – | – | – | 0.492 ± 0.0092 | 0.441 ± 0.039 | 0.402 ± 0.014 | 0.362 ± 0.013 | 0.211 ± 0.023 | 0.239 ± 0.035 | 0.463 ± 0.036 |
| CC(C)[C@H]1CC[C@H](C(=O)N[C@H](Cc2ccccc2)C(=O)O)CC1 [Nateglinide] | 0.181 ± 0.0028 | – | – | – | – | – | 0.229 ± 0.039 | 0.23 ± 0.021 | 0.22 ± 0.16 | 0.284 ± 0.009 | 0.1583 ± 0.001 | 0.217 ± 0.06 | 0.6242 ± 0.0051 |
| NNC(=O)c1ccncc1 [Isoniazid] | 0.242 ± 0.0073 | – | – | – | – | – | 0.396 ± 0.028 | 0.429 ± 0.083 | 0.405 ± 0.0067 | 0.359 ± 0.022 | 0.194 ± 0.0035 | 0.242 ± 0.052 | 0.458 ± 0.054 |
| C#C[C@]1(O)CC[C@H]2[C@@H]3CCc4cc(OC)ccc4[C@H]3CC[C@@]21C [Ethynylestradiol 3-methyl ether] | 0.193 ± 0.01 | – | – | – | – | – | 0.383 ± 0.025 | 0.413 ± 0.06 | 0.405 ± 0.011 | 0.348 ± 0.024 | 0.204 ± 0.031 | 0.226 ± 0.025 | 0.564 ± 0.025 |
| CCCN(CCC)S(=O)(=O)c1ccc(C(=O)O)cc1 [Probenecid] | 0.226 ± 0.0059 | – | – | – | – | – | 0.346 ± 0.12 | 0.371 ± 0.07 | 0.4 ± 0.016 | 0.267 ± 0.0045 | 0.232 ± 0.0066 | 0.223 ± 0.02 | 0.49 ± 0.048 |
| CCN(CC)CCOC(=O)C1(C2CCCCC2)CCCCC1 [Dicyclomine hydrochloride] | 0.137 ± 0.0054 | – | – | – | – | – | 0.137 ± 0.014 | 0.21 ± 0.049 | 0.393 ± 0.017 | 0.11 ± 0.003 | 0.144 ± 0.0069 | 0.183 ± 0.041 | 0.46 ± 0.008 |
